We go through nine compounds from PubChem BioAssay (NCI).

Holding throughout (assay): NCI-60 one-dose screen, 48 h (100 = growth as untreated, 0 = no growth, -100 = all killed)
One experiment concerns SR leukemia. Conditions: 10 µM unless noted.
A further experiment deals with RPMI-8226 leukemia. Conditions: 10 µM unless noted.
The next experiment deals with OVCAR-8 ovarian. Conditions: 10 µM unless noted.
The next experiment concerns OVCAR-5 ovarian. Conditions: 10 µM unless noted.
For the next experiment, the system named is OVCAR-4 ovarian. Conditions: 10 µM unless noted.
The subject of the next experiment is SK-OV-3 ovarian. The settings on record: 10 µM unless noted.
The test system of the next experiment is IGROV1 ovarian. Conditions: 10 µM unless noted.
A further experiment concerns OVCAR-3 ovarian. Conditions: 10 µM unless noted.
A further experiment has as its system HS 578T breast. The settings on record: 10 µM.
In another experiment the test system is NCI/ADR-RES ovarian. The settings on record: 10 µM unless noted.
A further experiment relates to T-47D breast. Conditions: 10 µM unless noted.
The next experiment concerns BT-549 breast. Conditions: 10 µM unless noted.
Another experiment deals with MDA-MB-435 melanoma. The settings on record: 10 µM unless noted.
Another experiment has as its system SW-620 colon. Conditions: 10 µM unless noted.
The subject of a further experiment is MCF7 breast. The settings on record: 10 µM unless noted.
The next experiment concerns HCT-116 colon. The settings on record: 10 µM unless noted.
Another experiment concerns HCC-2998 colon. Conditions: 10 µM unless noted.
The next experiment has as its system KM12 colon. The settings on record: 10 µM unless noted.

The panel holds about 83,000 compounds, 20% with a hit somewhere; the sample as a whole holds those more often.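 Cell lines were cultured in 96-well plates, exposed to a single compound concentration, and assessed for percent growth 48 hours later.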 A number with no mark means an inactive call. The source made the active and inactive calls. Rule for the calls: active = growth percent below 10; inactive = the rest.

For the compound `CN(C)c1ccc(C(c2ccccc2)c2ccc(N(C)C)cc2)cc1`, the growth in the experiment on SR leukemia was 68.2%; in the experiment on RPMI-8226 leukemia, 57.4%; with OVCAR-8 ovarian, 90.9%; with OVCAR-5 ovarian it was 94%; in the experiment on OVCAR-4 ovarian, 99.8%; with SK-OV-3 ovarian, 106%. Also, the growth with IGROV1 ovarian is 113%; with OVCAR-3 ovarian, 94.9%; with HS 578T breast it was 98.8%; in the experiment on NCI/ADR-RES ovarian, 85%; with T-47D breast, 86.7%; in the experiment with BT-549 breast it was 101%. The growth was 97% in the experiment with MDA-MB-435 melanoma; 93.4% in the experiment on SW-620 colon; 90.3% with MCF7 breast; 80.6% in the experiment on HCT-116 colon; 95.7% in the experiment with HCC-2998 colon; 91.5% in the experiment with KM12 colon.
For the compound `O=C1/C(=C\c2cccn2C(=O)c2ccccc2)c2ccccc2N1c1c(Cl)cccc1Cl`, the growth is 25% with SR leukemia; 69.6% in the experiment with RPMI-8226 leukemia; 87% in the experiment with OVCAR-8 ovarian; 87.9% with OVCAR-5 ovarian; 59.4% in the experiment on OVCAR-4 ovarian; 95% with SK-OV-3 ovarian. Further, the growth was 71.2% with IGROV1 ovarian; 70.4% with OVCAR-3 ovarian; 95.6% in the experiment with HS 578T breast; 82.2% with NCI/ADR-RES ovarian; 65.6% in the experiment on T-47D breast; 102% in the experiment on BT-549 breast. Further, the growth was 33.8% with MDA-MB-435 melanoma; 30% in the experiment with SW-620 colon; 29.8% in the experiment on MCF7 breast; 30.5% with HCT-116 colon; 83.8% in the experiment with HCC-2998 colon; 65.4% with KM12 colon.
With `COc1cc(C2C=C(C)N=C3SC=NN32)cc(OC)c1OC` (stereo not given), the growth was 102% in the experiment on SR leukemia; 98.9% with RPMI-8226 leukemia; 92% with OVCAR-8 ovarian; 91.6% in the experiment on OVCAR-5 ovarian; 103% in the experiment with OVCAR-4 ovarian; 111% in the experiment on SK-OV-3 ovarian. In addition, the growth is 118% with IGROV1 ovarian; 116% in the experiment with OVCAR-3 ovarian; 106% in the experiment on HS 578T breast; 104% with NCI/ADR-RES ovarian; 109% with T-47D breast; 141% in the experiment on BT-549 breast. For the same compound, the growth in the experiment on MDA-MB-435 melanoma is 104%; with SW-620 colon, 105%; in the experiment with MCF7 breast it was 98.9%; in the experiment on HCT-116 colon, 111%; in the experiment with KM12 colon, 107%.
On to `CCc1ccc2c(c1)N(CCO)C1=C(C(=O)OC1)C2c1cccc(Cl)c1` (stereo not given), for which the growth in the experiment with SR leukemia is 20.2%; in the experiment with RPMI-8226 leukemia, 20.3%; in the experiment on OVCAR-8 ovarian, 27%; in the experiment with OVCAR-5 ovarian, 30.3%; in the experiment with OVCAR-4 ovarian, 63.8%; in the experiment on SK-OV-3 ovarian, 27.2%. Besides, the growth with IGROV1 ovarian was 31.2%; in the experiment on OVCAR-3 ovarian, -35.9% (active); with HS 578T breast it was 7.46% (active); in the experiment with NCI/ADR-RES ovarian it was 8.16% (active); in the experiment with T-47D breast, 52.1%; in the experiment with BT-549 breast, 42.1%. Besides, the growth was -57.3% (active) in the experiment on MDA-MB-435 melanoma; 26% with SW-620 colon; 24.5% with MCF7 breast; 15.3% in the experiment on HCT-116 colon; 13.4% with KM12 colon.
On to `CCN(CC)CCCC(C)Nc1cnc(C(=O)Nc2ccc(Cl)c3cccnc23)cn1` (stereo not given), for which the growth in the experiment on SR leukemia is 1.42% (active); in the experiment on RPMI-8226 leukemia it was 2.2% (active); with OVCAR-8 ovarian, 27.3%; with OVCAR-5 ovarian, 53.3%; in the experiment on OVCAR-4 ovarian, 51.3%; with SK-OV-3 ovarian, 79.5%. The growth was 44.2% with IGROV1 ovarian; -23.7% (active) in the experiment with OVCAR-3 ovarian; 51.4% with HS 578T breast; 52.2% with NCI/ADR-RES ovarian; -49.3% (active) in the experiment with T-47D breast; 80.1% in the experiment on BT-549 breast. Further, the growth with MDA-MB-435 melanoma is -57.8% (active); in the experiment on SW-620 colon, 0.619% (active); in the experiment on MCF7 breast, -2.14% (active); in the experiment with HCT-116 colon, -52.4% (active); in the experiment with HCC-2998 colon, 32.6%; in the experiment with KM12 colon, 30.3%.
As for `CC(=O)N[C@@H](CCC(N)=O)C(=O)O`, the growth is 104% in the experiment with SR leukemia; 107% in the experiment on RPMI-8226 leukemia; 98.8% in the experiment on OVCAR-8 ovarian; 111% in the experiment on OVCAR-5 ovarian; 111% in the experiment with OVCAR-4 ovarian; 96.7% in the experiment on SK-OV-3 ovarian. The growth with IGROV1 ovarian was 84.9%; in the experiment with OVCAR-3 ovarian, 102%; in the experiment on HS 578T breast, 81.7%; in the experiment on NCI/ADR-RES ovarian, 98.9%; with T-47D breast it was 107%; in the experiment on BT-549 breast, 118%. The growth in the experiment on MDA-MB-435 melanoma is 99.6%; in the experiment with SW-620 colon, 94.1%; in the experiment on MCF7 breast, 98.8%; with HCT-116 colon, 96.3%; with HCC-2998 colon it was 99.5%; in the experiment on KM12 colon, 103%.
Consider `COc1ccc([C@@H]2[C@@H](Oc3ccccc3)C(=O)N2c2cc(OC)c(OC)c(OC)c2)cc1F`, for which the growth with SR leukemia is 5.09% (active); in the experiment with RPMI-8226 leukemia, 3.15% (active); in the experiment with OVCAR-8 ovarian it was 6.55% (active); in the experiment on OVCAR-5 ovarian, 19.8%; with OVCAR-4 ovarian, 39%; with SK-OV-3 ovarian it was 16.6%. The growth in the experiment with IGROV1 ovarian is 18.5%; in the experiment with OVCAR-3 ovarian it was 1.08% (active); in the experiment with HS 578T breast it was 26%; in the experiment with NCI/ADR-RES ovarian, 12.2%; with T-47D breast it was 87.4%; in the experiment on BT-549 breast it was 1.45% (active). The growth is -27.5% (active) in the experiment on MDA-MB-435 melanoma; 26.2% in the experiment with SW-620 colon; 14.1% with MCF7 breast; 2.37% (active) in the experiment on HCT-116 colon; 12.9% with HCC-2998 colon; 11.7% with KM12 colon.
In the case of `COC(=O)C(C)NC1=C(Cl)C(=O)C(NC(C)C(=O)OC)=C(Cl)C1=O` (stereo not given), the growth with SR leukemia was 92.9%; with RPMI-8226 leukemia, 96.1%; in the experiment on OVCAR-8 ovarian, 94.2%; in the experiment with OVCAR-5 ovarian, 111%; in the experiment with OVCAR-4 ovarian, 78.6%; with SK-OV-3 ovarian it was 105%. In addition, the growth is 120% in the experiment with IGROV1 ovarian; 61.2% in the experiment on OVCAR-3 ovarian; 113% in the experiment on HS 578T breast; 101% in the experiment on NCI/ADR-RES ovarian; 96.6% with T-47D breast; 99.4% in the experiment with BT-549 breast. For the same compound, the growth was 75.7% with MDA-MB-435 melanoma; 104% in the experiment with SW-620 colon; 82.2% with MCF7 breast; 97.9% in the experiment on HCT-116 colon; 106% with HCC-2998 colon; 96.8% with KM12 colon.
For the compound `COc1ccc2cc(-c3nc(C)c(C(C)=O)c(-c4ccc(C)cc4)n3)ccc2c1`, the growth with SR leukemia is 108%; in the experiment on RPMI-8226 leukemia, 86.9%; in the experiment with OVCAR-8 ovarian it was 93.4%; in the experiment on OVCAR-5 ovarian, 93.1%; with OVCAR-4 ovarian, 92%; in the experiment on SK-OV-3 ovarian, 97.5%. For the same compound, the growth with IGROV1 ovarian is 101%; in the experiment on OVCAR-3 ovarian, 94.3%; in the experiment on HS 578T breast, 86%; in the experiment on NCI/ADR-RES ovarian it was 92.5%; in the experiment on T-47D breast, 72.1%; in the experiment with BT-549 breast, 82.3%. In addition, the growth with MDA-MB-435 melanoma was 89.1%; in the experiment with SW-620 colon, 91.3%; in the experiment on MCF7 breast, 88.3%; in the experiment on HCT-116 colon it was 86.3%; in the experiment on HCC-2998 colon, 109%; with KM12 colon, 91.7%.
